Assay outcomes deposited in PubChem by The Scripps Research Institute Molecular Screening Center.
Compounds with a hit are over-represented: about 1.8% of the library has one in this group of screens.
GSTO1 counter = inhibitors of recombinant GSTO1, primary screen, counter-screen for RBBP9 inhibitor project, biochemical, fluorescence polarization; Glutathione S-transferase omega-1 (Homo sapiens), P78417; 1.1% of 300,000 active; activity-based probe fluorescence polarization; inhibition, % at 5.96 µM;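 active = inhibition above the campaign mean inhibition plus 3 SD, cut at about 35% in these data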
Target sequence (P78417 whole entry, looked up): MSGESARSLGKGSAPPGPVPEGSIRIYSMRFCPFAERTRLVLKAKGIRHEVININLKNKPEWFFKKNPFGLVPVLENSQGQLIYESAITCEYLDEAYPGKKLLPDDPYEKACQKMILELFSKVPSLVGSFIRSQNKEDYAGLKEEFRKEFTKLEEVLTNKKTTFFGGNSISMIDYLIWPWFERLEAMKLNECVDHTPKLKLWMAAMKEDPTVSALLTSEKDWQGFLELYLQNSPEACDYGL
LYPLA1 inh = LYPLA1 inhibitors, primary screen, counter-screen for PME1 inhibitor project, biochemical, fluorescence polarization, FP-Rh probe ABPP; Acyl-protein thioesterase 1 (Homo sapiens), O75608; recombinant LYPLA1; inhibition, % at 5.9 µM; 0.16% of 320,000 active; AID 2174, 2009;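 active = inhibition above the mean of all tested compounds plus 3 SD, set per campaign, cut at about 14% in these data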;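 also: inhibitors block serine hydrolase probe labeling of LYPLA1 so polarization falls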
PAD4 FP inh = human PAD4 inhibitors, primary screen, biochemical, fluorescence polarization, 1536-well format. recombinant PAD4, RCA probe fluorescence polarization. 0.41% of 330,000 active. AID 485272, 2010. inhibition, % at 6.36 µM. Protein-arginine deiminase type-4 (Homo sapiens), Q9UM07;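 active = percent inhibition above a cutoff equal to the mean of all tested compounds plus 3 SD, cut at about 15% in these data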
PME-1 inh = PME-1 inhibitors via competitive probe labeling, primary screen, biochemical, fluorescence polarization, FP-Rh probe, HTS; recombinant PME-1; inhibition, % at 5.9 µM; 0.53% of 320,000 active; AID 2130, 2009;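 active = inhibition above the campaign mean of all compounds plus 3 SD, cut at about 26% in these data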;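 also: competitive labeling of PME-1 active site by serine hydrolase directed probe; inhibitors block probe labeling so polarization falls and inhibition rises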
LYPLA2 counter = LYPLA2 inhibitors, primary screen, counter-screen for PME1 inhibitor project, biochemical, fluorescence polarization, FP-Rh probe ABPP; inhibition, % at 5.9 µM; recombinant LYPLA2; 0.38% of 320,000 active; AID 2177, 2009; Acyl-protein thioesterase 2 (Homo sapiens), O95372;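 active = inhibition above the screen-wide mean plus 3 SD, limit set per campaign, cut at about 26% in these data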
Target sequence (O95372 whole entry, looked up): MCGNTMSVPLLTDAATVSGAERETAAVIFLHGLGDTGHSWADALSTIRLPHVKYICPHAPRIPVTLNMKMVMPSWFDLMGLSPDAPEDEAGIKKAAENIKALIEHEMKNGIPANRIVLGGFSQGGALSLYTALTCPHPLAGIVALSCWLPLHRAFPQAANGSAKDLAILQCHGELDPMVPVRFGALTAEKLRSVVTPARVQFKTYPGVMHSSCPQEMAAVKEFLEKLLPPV
Fam108B inh = mouse Fam108B serine hydrolase inhibitors, primary screen, counter-screen for RBBP9 inhibitor project, biochemical, fluorescence polarization | recombinant Fam108B, FP-Rh probe fluorescence polarization | inhibition, % at 9.51 µM | 0.33% of 300,000 active | AID 1947, 2009;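 active = inhibition above the screen mean inhibition plus 3 SD, computed separately per campaign, cut at about 18% in these data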;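 also: inhibitors lower polarization as less probe binds the enzyme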
GSTO1 inh conf = GSTO1 inhibitor hit confirmation, counter-screen for RBBP9 inhibitor project, biochemical, fluorescence polarization, triplicate; shares compounds with GSTO1 counter; recombinant GSTO1, probe fluorescence polarization; inhibition, % at 5.96 µM; 54% of 2,400 active; AID 2176, 2009;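 active = inhibition above the primary screen's cutoff, its mean inhibition plus 3 SD, cut at about 35% in these data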;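 also: loss of polarization as inhibitors block binding of rhodamine sulfonate ester activity probe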
LYPLA1 confirm = LYPLA1 inhibitors, retest, confirmation, counter-screen for PME1 inhibitor project, biochemical, fluorescence polarization, FP-Rh probe ABPP | recombinant LYPLA1 | AID 2233, 2010 | inhibition, % at 5.9 µM | 69% of 480 active | shares compounds with LYPLA1 inh;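 active = mean inhibition across replicates above the hit cutoff set in the primary screen, cut at about 15% in these data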;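 also: loss of FP-Rh probe labeling of LYPLA1 seen as lower polarization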
LYPLA2 conf = LYPLA2 inhibitors, retest, confirmation, counter-screen for PME1 inhibitor project, biochemical, fluorescence polarization, FP-Rh probe ABPP. shares compounds with LYPLA2 counter. recombinant LYPLA2. inhibition, % at 5.9 µM. 72% of 1,100 active. AID 2232, 2010;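 active = mean inhibition across replicates above the hit cutoff set in the primary screen, cut at about 26% in these data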;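 also: blocked labeling of the enzyme by serine hydrolase FP-Rh probe lowers polarization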
LYPLA2 gel ABPP = LYPLA2 inhibitors in proteome, late-stage follow-up, gel-based competitive ABPP, fluorescence, assay provider; 30% of 150 active; shares compounds with LYPLA2 counter; rhLYPLA2 in mouse brain proteome, gel ABPP FP-Rh; inhibition, % at 20 µM;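 active = inhibition of LYPLA2 enzyme probe labeling above about 50%, limit read from the data; inactive = inhibition below that limit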;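 also: loss of FP-Rh probe labeling of the LYPLA2 gel band measured as band density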
PAD4 FP conf = human PAD4 inhibitors, confirmation, biochemical, fluorescence polarization; shares compounds with PAD4 FP inh; recombinant PAD4, RCA probe fluorescence polarization; inhibition, % at 6.36 µM; 28% of 1,200 active;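 active = mean inhibition across replicates above the hit cutoff set by the earlier primary screen, cut at about 15% in these data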;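 also: inhibitors block active-site labeling by the probe so polarization falls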
Large screens that a line does not name were inactive (follow-up assays come after a bar, where shown).

O=C(COc1ccc(Cl)cc1Cl)N1CCN(C/C=C/c2ccccc2)CC1	LYPLA2 counter 75.7 | LYPLA2 conf 77.8 | LYPLA2 gel ABPP 56.0
O=C(Cc1ccccc1)N1CCN(Cc2ccccc2Cl)CC1	none
CCn1c(C)c(C(=O)Nc2ccc(OC)cc2)c2cc(OC)ccc21	none
Oc1c(Br)c(Br)c(Br)c(Br)c1Br	LYPLA1 inh 25.1, PME-1 inh 74.8, LYPLA2 counter 55.8 (no result: GSTO1 counter, Fam108B inh) | LYPLA1 confirm 30.2 | LYPLA2 conf 58.4
CN1CC[C@@]2(C)c3cc(O)ccc3N(C)C2O1 (stereo partly drawn)	GSTO1 counter 85.0, PAD4 FP inh 44.8 | GSTO1 inh conf 51.5 | PAD4 FP conf inactive
CCN(CC)c1ccc(N=Cc2c(O)n(CCc3ccc(OC)c(OC)c3)c(=O)[nH]c2=O)cc1	none
O=C(COc1ccc(Cl)cc1)N1CCN(Cc2ccc([N+](=O)[O-])cc2)CC1	LYPLA2 counter 56.6 | LYPLA2 conf 61.1 | LYPLA2 gel ABPP inactive
CN1/C(=C\C=Nc2ccccc2)C(C)(C)c2ccccc21	none
Cc1cccc(OP(N)(=O)Oc2cccc(C)c2)c1	none
COc1cc(/C=C/c2nc3ccccc3c(=O)n2-c2ccc(O)cc2)ccc1O	none
Cc1nc2cc(C(F)(F)F)ccc2n1C1CCN(Cc2nnnn2Cc2cccs2)CC1	LYPLA2 counter 26.6 | LYPLA2 conf inactive
CNc1ccc2oc(C[C@H]3O[C@@]4(CC[C@H]3C)O[C@H]([C@H](C)C(=O)c3ccc[nH]3)[C@H](C)C[C@H]4C)nc2c1C(=O)O	GSTO1 counter 42.3, PAD4 FP inh 56.9 | GSTO1 inh conf inactive | PAD4 FP conf inactive
Clc1ccc(C(c2ccc(Cl)cc2)n2cc[n+](CC(OCc3ccc(Cl)cc3Cl)c3ccc(Cl)cc3Cl)c2)cc1 (stereo not drawn)	LYPLA1 inh 22.0, LYPLA2 counter 32.0 | LYPLA1 confirm 52.2 | LYPLA2 conf 43.5
O=C(CCC(=O)N1CCC2(CC1)OCCO2)Nc1nnc(C2CCCCC2)s1	none
COCCCNC(=O)c1c(N)n(Cc2ccco2)c2nc3ccccc3nc12	none
COc1cc2c(cc1OC)-c1c(OC)c(OC)cc3c1[C@H](C2)N(C)CC3	GSTO1 counter 47.3, PAD4 FP inh 23.0 | GSTO1 inh conf 71.4 | PAD4 FP conf inactive
C=CCN1CC[C@@]2(C)c3cc(O)ccc3CC1[C@@H]2C	none
O=C(COc1ccccc1F)N1CCN(CCN2C(=O)c3cccc4cccc(c34)C2=O)CC1	LYPLA2 counter 38.3 | LYPLA2 conf 35.2
